“And” between values parts separate entries of the source, which are not always exact repeats. Equal entries are not always repeated. The panel holds about 83,000 compounds, 20% with a hit somewhere; the sample as a whole holds those more often.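 The test compound was applied at a single concentration to cells in 96-well plates for 48 hours, and percent growth was recorded.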 Unmarked numbers belong to inactive results. The source made the active and inactive calls. How the source made its calls: active means growth percent below 10; inactive means the rest.

Some test systems named below: DU-145 prostate; K-562 leukemia; MALME-3M melanoma; MDA-MB-231 breast; RXF 393 renal; SF-268 CNS; SF-295 CNS; SF-539 CNS; UACC-257 melanoma; M14 melanoma; HCT-15 colon; HT29 colon; SNB-75 CNS; SNB-19 CNS; U251 CNS; PC-3 prostate; SK-MEL-5 melanoma; UACC-62 melanoma; LOX IMVI melanoma; SK-MEL-28 melanoma.
What all share (assay): NCI-60 one-dose screen, 48 h (100 = growth as untreated, 0 = no growth, -100 = all killed)
Holding throughout (settings): 10 µM unless noted

Take `COc1ccc2nc3cc(Cl)ccc3c(NCCNc3c4ccc(Cl)cc4nc4ccc(OC)cc34)c2c1`: the growth in the assay on DU-145 prostate is -95.4% (active); with K-562 leukemia, -52.7% (active); with MALME-3M melanoma it was -77.4% (active); in the assay with MDA-MB-231 breast it was -78.9% (active); in the assay with RXF 393 renal, -93% (active); with SF-268 CNS, -82.6% (active). Also, the growth in the assay with SF-295 CNS is -93.2% (active); in the assay on SF-539 CNS, -85.5% (active); with UACC-257 melanoma, -89.6% (active); with M14 melanoma, -74.2% (active); in the assay on HCT-15 colon, -65.9% (active); in the assay with HT29 colon, -65.7% (active). For the same compound, the growth in the assay on SNB-75 CNS was -86.8% (active); in the assay on SNB-19 CNS, -87.7% (active); with U251 CNS, -84% (active); in the assay with PC-3 prostate, -63% (active); with SK-MEL-5 melanoma it was -96.5% (active); with UACC-62 melanoma it was -88.4% (active). In addition, the growth in the assay on LOX IMVI melanoma is -84.9% (active); in the assay on SK-MEL-28 melanoma it was -86.4% (active).
On to `CC1SC(=S)N(c2ccc(Cl)cc2)C1=O` (stereo not drawn), for which the growth in the assay with DU-145 prostate was 104% and 96.3%; in the assay on K-562 leukemia, 84.1% and 78.8%; with MALME-3M melanoma, 104% and 108%; in the assay with MDA-MB-231 breast it was 99.6% and 86.4%; in the assay with RXF 393 renal, 116%; in the assay with SF-268 CNS, 109% and 84.1%. Moreover, the growth is 96% and 98.8% with SF-295 CNS; 98.5% and 70.7% in the assay with SF-539 CNS; 97.9% in the assay with UACC-257 melanoma; 111% and 105% with M14 melanoma; 96.5% and 84.1% in the assay on HCT-15 colon; 105% and 98.8% in the assay with HT29 colon. Moreover, the growth in the assay with SNB-75 CNS is 88.8% and 83%; with SNB-19 CNS it was 99.9% and 104%; with U251 CNS, 95.4% and 93.6%; with PC-3 prostate, 97.7% and 74.3%; with SK-MEL-5 melanoma it was 94.6% and 93.6%; in the assay on UACC-62 melanoma, 82.5% and 70.1%. Further, the growth was 85.9% and 90.2% in the assay with LOX IMVI melanoma; 210% and 104% in the assay with SK-MEL-28 melanoma.
For `N[C@H](C(=O)O)[C@@H]1CC(Cl)=NO1`, the growth in the assay with DU-145 prostate was 37.7% [20 µM]; with K-562 leukemia it was 20% [20 µM]; in the assay on MALME-3M melanoma, 33.5% [20 µM]; with MDA-MB-231 breast, 43.4% [20 µM]; with RXF 393 renal it was 48.7% [20 µM]; in the assay with SF-268 CNS, 25.5% [20 µM]. Further, the growth in the assay on SF-295 CNS is 31.2% [20 µM]; in the assay on SF-539 CNS it was 21.4% [20 µM]; in the assay on UACC-257 melanoma it was 39.1% [20 µM]; in the assay with M14 melanoma it was 16.9% [20 µM]; with HCT-15 colon, 15.9% [20 µM]; in the assay with HT29 colon, 17.3% [20 µM]. The growth with SNB-75 CNS was 27.3% [20 µM]; with SNB-19 CNS, 30.6% [20 µM]; in the assay with U251 CNS it was 26.8% [20 µM]; in the assay with PC-3 prostate it was 31% [20 µM]; with SK-MEL-5 melanoma, 11.4% [20 µM]; in the assay on UACC-62 melanoma it was 22.4% [20 µM]. Besides, the growth in the assay with LOX IMVI melanoma was 13.2% [20 µM]; with SK-MEL-28 melanoma, 34.7% [20 µM].
Take `Oc1c(Cl)c2ccccc2c2ccccc12`: the growth in the assay with DU-145 prostate is 102%; in the assay on K-562 leukemia, -12.5% (active); with MALME-3M melanoma it was 123%; in the assay with MDA-MB-231 breast, 95.5%; in the assay with RXF 393 renal, 116%; with SF-268 CNS it was 104%. Moreover, the growth in the assay with SF-295 CNS was 120%; in the assay with SF-539 CNS it was 107%; in the assay on UACC-257 melanoma, 103%; with M14 melanoma, 108%; in the assay with HCT-15 colon, 112%; with HT29 colon, 103%. For the same compound, the growth in the assay with SNB-75 CNS was 88.2%; with SNB-19 CNS it was 99.1%; in the assay on U251 CNS, 113%; in the assay on PC-3 prostate, 97.5%; with SK-MEL-5 melanoma, 101%; with UACC-62 melanoma, 107%. In addition, the growth with LOX IMVI melanoma is 98%; in the assay with SK-MEL-28 melanoma, 108%.
Consider `c1ccc2c(c1)Nc1cc3ccccc3cc1N2`, for which the growth was 60.9% with DU-145 prostate; 20.9% in the assay with K-562 leukemia; 28.4% in the assay with MALME-3M melanoma; 33.1% with MDA-MB-231 breast; 63.3% with RXF 393 renal; 66.2% with SF-268 CNS. Moreover, the growth in the assay with SF-295 CNS was 46.2%; with SF-539 CNS, 39.1%; in the assay on UACC-257 melanoma, 37.4%; in the assay on M14 melanoma it was 23.9%; in the assay on HCT-15 colon, 17.5%; with HT29 colon it was 14.7%. Moreover, the growth with SNB-75 CNS is 32.6%; with SNB-19 CNS, 57.1%; in the assay with U251 CNS it was 43%; in the assay with PC-3 prostate it was 24.9%; with SK-MEL-5 melanoma it was -75.7% (active); in the assay with UACC-62 melanoma, 52.9%. Further, the growth was 11.3% in the assay on LOX IMVI melanoma and 83.3% in the assay with SK-MEL-28 melanoma.
Turning to `C=C(Cl)C(=NC(C)(C)C)Nc1ccccc1C`, the growth in the assay on DU-145 prostate is 87.1%; in the assay with K-562 leukemia, 19.8%; in the assay with MALME-3M melanoma, 83.9%; in the assay with MDA-MB-231 breast, 91.3%; in the assay with RXF 393 renal it was 103%; in the assay on SF-268 CNS, 101%. Further, the growth in the assay with SF-295 CNS was 99.3%; with SF-539 CNS, 99.3%; with UACC-257 melanoma, 100%; in the assay with M14 melanoma it was 85.1%; in the assay on HCT-15 colon, 101%; in the assay with HT29 colon, 37.6%. Further, the growth with SNB-75 CNS was 85.7%; in the assay with SNB-19 CNS it was 95.3%; in the assay on U251 CNS, 83.9%; in the assay with PC-3 prostate, 77.3%; with SK-MEL-5 melanoma, 95.4%; in the assay on UACC-62 melanoma it was 59.7%. Moreover, the growth is 81.1% in the assay on LOX IMVI melanoma and 98.4% in the assay on SK-MEL-28 melanoma.
In the case of `CNC(=O)N/N=C/c1ccc([N+](=O)[O-])o1`, the growth in the assay with DU-145 prostate was 104%; with K-562 leukemia, 96.5%; in the assay on MALME-3M melanoma, 112%; in the assay on MDA-MB-231 breast, 97.6%; in the assay with RXF 393 renal it was 115%; in the assay on SF-268 CNS, 94.2%. The growth is 107% with SF-295 CNS; 110% with SF-539 CNS; 87.8% in the assay on UACC-257 melanoma; 102% with M14 melanoma; 107% with HCT-15 colon; 102% with HT29 colon. The growth with SNB-75 CNS was 114%; with SNB-19 CNS, 94.9%; in the assay on U251 CNS it was 96.9%; in the assay with PC-3 prostate, 92.7%; with SK-MEL-5 melanoma, 98.6%; in the assay with UACC-62 melanoma, 88.9%. In addition, the growth in the assay on SK-MEL-28 melanoma is 111%.
Consider `Cc1ccc2nc(-[n+]3cc4ccccc4cc3C)ccc2c1`, for which the growth in the assay with DU-145 prostate was 53.6%; with K-562 leukemia, 39.1%; in the assay with MALME-3M melanoma, 44.2%; with MDA-MB-231 breast it was 54.8%; in the assay on RXF 393 renal, 91.2%; with SF-268 CNS, 39.5%. Moreover, the growth with SF-295 CNS was 33.3%; in the assay on SF-539 CNS, 43.8%; with UACC-257 melanoma, 11.4%; in the assay on M14 melanoma it was 43.1%; with HCT-15 colon it was 104%; with HT29 colon, 14.5%. Besides, the growth with SNB-75 CNS is 34.5%; in the assay on SNB-19 CNS it was 27.2%; in the assay on U251 CNS, 22.6%; in the assay on PC-3 prostate, 17.5%; with SK-MEL-5 melanoma, -27.5% (active); in the assay on UACC-62 melanoma, 30.7%. Also, the growth with SK-MEL-28 melanoma is 43.1%.

Values taken from PubChem BioAssay (NCI).
